Data as given in PubChem BioAssay (NCATS).
Results filed as inconclusive are left out. Active and inactive are the calls of the source. Calls come from the whole dose curve; as a rule, active = well fitted inhibition curve with a large enough effect; inconclusive = small, poorly fitted or top-dose-only effect; inactive = no such curve, though single readings can be large or run the other way.

The compounds below were run against Retinaldehyde dehydrogenase 3 (Homo sapiens) (UniProt P47895) (assay: qHTS for Inhibitors of the Aldehyde Dehydrogenase Family (ALDH1A3) Primary screen (AID 2061315;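 for activity change, negative = inhibition: plate controls were DMSO vehicle for no effect and reference inhibitor for full effect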)). Settings: ALDH inhibition qHTS; series mostly up to 56 µM; activity change, negative = inhibition: at the top concentration.
Potency is the fitted concentration of half-maximal effect.

| Compound | Potency | activity change, negative = inhibition |
| --- | --- | --- |
| COc1cc(O)ccc1OCCNCC(O)COc1cccc2[nH]c3ccccc3c12 (stereo not given) | 3.16 µM (active) |  |
| N#CN1CCC(NS(=O)(=O)c2ccc(C(F)(F)F)cc2)CC1 |  | 6.49% (inactive) |
| CN(C)c1cnc2c(O)ccc(C(=O)O)c2c1 |  | -25.2% (inactive) |
| Cc1ccc(NS(=O)(=O)c2cc3c(cc2N2CCC2)NC(=O)CC3)cc1C |  | 1.45% (inactive) |
| O=C1Nc2ccccc2/C1=C\c1ccc([N+](=O)[O-])cc1 | inactive |  |
| O=C1Nc2ccc(C(=O)c3ccco3)cc2/C1=C/c1cc(Cl)c(O)c(Cl)c1 | inactive |  |
| Cc1noc(C)c1S(=O)(=O)Nc1cnccc1C(=O)Nc1nc(-c2ccccc2)cs1 |  | 23.6% (inactive) |
| CC(C)(C)OC(=O)N[C@@H](Cc1ccc(O[S+](=O)([O-])c2cccnc2)cc1)C(=O)N1CCN(c2ccccc2)CC1 |  | 3.9% (inactive) |
| O=C(C(NS(=O)(=O)c1ccc2[nH]c(=O)ccc2c1)c1cccc(C(F)(F)F)c1)N(Cc1ccco1)Cc1cccs1 (stereo not given) |  | -11.2% (inactive) |
| Cc1ccnc(NC(=S)N[C@@H]2CCN(c3cccc(C(F)(F)F)c3)C2)c1 |  | 21.5% (inactive) |
| CNS(=O)(=O)c1ccc(Cc2c(-c3cccc(-c4ccccc4)c3)[nH]n(-c3nc(C(=O)O)cs3)c2=O)cc1 |  | -16.5% (inactive) |
| O=C(O)c1ccc(O)c2ncc(NC3CCNC3)cc12 (stereo not given) |  | -11.9% (inactive) |
| O=[S+]([O-])(Nc1nccs1)c1ccc(NCc2cc(F)cc(Cl)c2O)cc1 |  | 3.16% (inactive) |
| CCN(CC)C(=O)CC(c1ccc2c(c1)OCO2)c1c(O)cc(OC)cc1OC (stereo not given) |  | -16.8% [at 114 µM] (inactive) |
| CC(=O)Nc1sc2c(c1-c1ccc(N3CCN(C(C)=O)CC3)nc1)CCNC2 |  | -18.8% (inactive) |
| N[C@@H]1CCN(c2cnc3c(O)ccc(C(=O)O)c3c2)C1 |  | -9.63% (inactive) |
| Cc1ccc(S(=O)(=O)Nc2cccc3ccc[n+](C)c23)cc1 |  | -4.97% (inactive) |
| CCC(=O)NC(c1ccco1)c1cc(Br)c2cccnc2c1O (stereo not given) |  | -16.4% (inactive) |
| Cc1ccc(NC(=O)CN2C(=O)N/C(=C\c3ccco3)C2=O)cc1 |  | 0.791% (inactive) |
| NNc1ccc(NC(=O)c2cccs2)cn1 |  | -1.45% (inactive) |
| c1c[nH]c(C2CCN(c3ncc(-c4ccc5c(c4)OCCCO5)s3)CC2)n1 |  | 5.38% (inactive) |
| Cc1ccc2nc3sc(C(=O)N4CCOCC4)cc3cc2c1 |  | -20% (inactive) |
| CNc1ncc(-c2cccc3ccccc23)o1 |  | -13% (inactive) |
| Cc1occc1-c1ccc2ncnc(NCc3ncc[nH]3)c2c1 |  | 0.0136% (inactive) |
| COc1ccc(-c2ccc(=O)n(CC(=O)NCCc3ccccc3)n2)cc1 |  | -22.7% (inactive) |
| COc1ccc(CNc2ccc(S(=O)(=O)Nc3nccs3)cc2)cc1O |  | -21.6% (inactive) |
| Nc1cccc(CNc2ccc(S(=O)(=O)Nc3nccs3)cc2)c1O |  | -14.8% [at 11.2 µM] (inactive) |
| CN1CCN(c2ccc(NC(=O)c3cccs3)cn2)CC1 |  | -20.5% (inactive) |
| O=C1CCCC2=C1C1(CCC1)N=C(Nc1nc3ccccc3o1)N2 |  | 1.03% (inactive) |
| Oc1cccc2cc(NCc3ccccc3F)cnc12 |  | -18.6% (inactive) |
